Assay [1] in a line: NCI Yeast Anticancer Drug Screen. Data for the rad50 strain (AID 155).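 Further: 0% = growth of vehicle-only cultures of the same strain.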 As to conditions: S. cerevisiae rad50 strain growth inhibition; at 50.0 µM; hits give high values. An outline of the steps:
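A DNA repair-deficient yeast mutant serves as the test organism; compound-induced growth inhibition is calculated against vehicle-treated cells.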

The nature of assay [2]: NCI Yeast Anticancer Drug Screen. Data for the mec2-1 strain (AID 157). Particulars: S. cerevisiae mec2-1 strain, at 50.0 µM, hits give high values. An outline of the steps: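 Test agents were screened against the mec2-1 yeast strain, with defined DNA repair or cell cycle alteration. Growth was scored as inhibition against vehicle-only controls.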
The nature of assay [3]: NCI Yeast Anticancer Drug Screen. Data for the sgs1 mgt1 strain (AID 161).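 Further: 0% = growth of cultures given vehicle only.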 As to conditions: S. cerevisiae sgs1 mgt1 strain, at 50.0 µM, hits give high values. An outline of the steps: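 Test agents were incubated with a DNA-repair-mutant yeast strain. Growth was then read and compared against vehicle-treated controls.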
Assay [4] is described as follows: NCI Yeast Anticancer Drug Screen. Data for the cln2 rad14 strain (AID 165).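 Further: 0% = growth equal to vehicle treated cultures.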 As to conditions: S. cerevisiae cln2 rad14 strain, at 50.0 µM, hits give high values. An outline of the steps:
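Growth of compound-exposed yeast (cln2 rad14 genotype) measured and expressed as inhibition relative to vehicle.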

Assay [5] can be described thus: NCI Yeast Anticancer Drug Screen. Data for the bub3 strain (AID 167). As to conditions: S. cerevisiae bub3 mutant strain, at 50.0 µM, hits give high values. An outline of the steps: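 Inhibition values come from growth of compound-treated mutant yeast normalised to vehicle-treated controls.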
A short description of assay [6]: NCI Yeast Anticancer Drug Screen. Data for the mlh1 rad18 strain (AID 175). As to conditions: S. cerevisiae mlh1 rad18 strain growth inhibition; at 50.0 µM; hits give high values. An outline of the steps: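 In this whole-cell yeast screen, a strain with altered DNA damage repair is challenged with compound, and its growth is measured against matched vehicle-treated controls.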

SMILES strings stand for the structures. Several values for one entry are separate records, joined by “and”; a condition that tells them apart may be missing. Identical values can stand only once. This is part of a sample that, as a whole, favours compounds with a hit. Of some 79,000 tested, about 15% had one in any assay. Unmarked numbers belong to inactive results. Activity calls are given as the source filed them. No stated cut-off is given here; in the data, active means growth inhibition above about 70%; inactive means the rest.

On to `CC(C)Oc1ccccc1OC(=O)N(C)C=O`, for which the growth inhibition in assay [1] was -15.9%; in assay [2], -2.7%; in assay [3], -6.8%; in assay [4], -18%; in assay [5], -17.3%; in assay [6], -15.4%.
As for `O=P(N1CCOCC1)(N1CC1)N1CC1`, the growth inhibition in assay [1] is 15.4%; in assay [2], -7.35%; in assay [3] it was -0.15%; in assay [4], 13.7%; in assay [5] it was 9%; in assay [6] it was 34.7%.
With `O=C(COc1ccc(Cl)c(Cl)c1)Nc1ccc[n+](Cc2ccc(S(=O)(=O)F)cc2Cl)c1`, the growth inhibition in assay [1] is 52.5%; in assay [2], 27.9%; in assay [3] it was 17.6%; in assay [4] it was 58.2%; in assay [5], 4%; in assay [6], 8.5%.
As to `Cc1nc([N+](=O)[O-])c([N+](=O)[O-])n1CC(O)CCl` (stereo not drawn), the growth inhibition is 3.85% in assay [1]; -12.4% in assay [2]; 4.2% in assay [3]; 14.9% in assay [4]; -28.1% in assay [5]; 20.4% in assay [6].
As for `[N-]=[N+]=NC1=C(N=[N+]=[N-])c2cccc3cccc(c23)C1=O`, the growth inhibition is 46.3% in assay [1]; 29.1% in assay [2]; 55.3% in assay [3]; 55.6% in assay [4]; 21.1% in assay [5]; 81.9% (active) in assay [6].
On to `COC(=O)C1C(=O)CC2N(C)C1C(C)(C)C2(C)C` (stereo not drawn), for which the growth inhibition in assay [1] is 47.9%; in assay [2], 21.4%; in assay [3], 60.6%; in assay [4], 4.8%; in assay [5], 38.4%; in assay [6], 56.1%.
Take `O=C(/C=C/c1ccc([N+](=O)[O-])cc1Cl)Nc1cccc(S(=O)(=O)F)c1`: the growth inhibition is 6% in assay [1]; 16.8% in assay [2]; -0.35% in assay [3]; 18.2% in assay [4]; -6.3% in assay [5]; -8.2% in assay [6].
Turning to `CC(C)NCC(=O)c1ccc(O)c(O)c1`, the growth inhibition in assay [1] was 4.9% and -5.1%; in assay [2] it was -19.3% and 4.45%; in assay [3], -21.8%; in assay [4], -7.25%; in assay [5], -26.1%; in assay [6] it was 7.7% and -10.9%.

(Values after PubChem BioAssay (NCI).)
